Assay outcomes from PubChem.
USP30 inh: inhibitors of human USP30 deubiquitinase | Ubiquitin carboxyl-terminal hydrolase 30 (Homo sapiens), Q70CQ3 | AID 1645860, 2021 | inhibition, % at 25 µM | 5.3% of 47,000 active | purified USP30, Ub-rhodamine cleavage fluorescence
OTUD3 inh: inhibitors of human OTUD3 deubiquitinase | OTU domain-containing protein 3 (Homo sapiens), Q5T2D3 | purified OTUD3, Ub-rhodamine fluorescence, 2 h | inhibition, % at 25 µM | 0.7% of 47,000 active
Target sequence (Q5T2D3 whole entry, looked up, the tested form may be a part): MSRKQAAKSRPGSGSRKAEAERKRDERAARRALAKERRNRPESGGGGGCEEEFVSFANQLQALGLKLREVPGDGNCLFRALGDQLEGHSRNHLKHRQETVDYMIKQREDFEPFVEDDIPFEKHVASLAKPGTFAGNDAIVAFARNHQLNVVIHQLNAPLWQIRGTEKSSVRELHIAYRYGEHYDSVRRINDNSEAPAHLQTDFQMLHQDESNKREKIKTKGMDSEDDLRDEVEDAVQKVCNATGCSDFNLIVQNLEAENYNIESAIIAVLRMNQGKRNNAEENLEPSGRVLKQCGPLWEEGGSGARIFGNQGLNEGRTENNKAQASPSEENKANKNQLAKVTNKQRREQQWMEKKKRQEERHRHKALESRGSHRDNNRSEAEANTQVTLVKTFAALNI
USP28 inh: inhibitors of human USP28 deubiquitinase; purified USP28, Ub-rhodamine cleavage fluorescence, 30 min; inhibition, % at 25 µM; 3% of 47,000 active
USP17 inh: inhibitors of human USP17 deubiquitinase. 6.5% of 47,000 active. Ubiquitin carboxyl-terminal hydrolase 17-like protein 5 (Homo sapiens), A8MUK1. inhibition, % at 50 µM. purified USP17, Ub-rhodamine cleavage fluorescence, 3 h
Large screens that a line does not name were inactive. Most compounds without a hit are left out; they make up all but 11% or so of the library. No stated cut-off is given here; in the data, active means inhibition above about 30%; inactive means the rest.

O=C(NCc1cccc(F)c1)c1ccc2c(c1)NC(=O)C1CCCN21 (centres undefined)	USP17 inh 48
Cn1cc2c(n1)c(=O)n(Cc1ccc(F)cc1)c(=O)n2CC(=O)Nc1ccccc1F	USP17 inh 42
COc1ccccc1C(=O)N1CCC(S(=O)(=O)c2ccc(-c3ccco3)cc2)CC1	USP17 inh 56.2
CCn1c(=O)c(C)nc2cc(-c3noc(CCC4CCCC4)n3)ccc21	none
Cc1cc(F)ccc1S(=O)(=O)N1CCOC(c2ccccc2)C1 (centres undefined)	none
Cc1ccc(C)c(NC(=O)C(Sc2nnc(C)n2Cc2ccccc2)c2ccccc2)c1 (centres undefined)	USP30 inh 30.1 (no result: USP17 inh)
CCOc1ccc(NC(=O)CSc2nnc(Cc3cccc4ccccc34)n2C)cc1	USP30 inh 46.0, USP28 inh 66.9, USP17 inh 65.1
CCc1ccc(NC(=O)c2nnn(-c3cccc(C)c3)c2C)cc1	USP28 inh 41
CC(C)c1ccc(C(C(=O)NC2CCCCC2)N(C(=O)c2cnccn2)c2ccc3c(c2)OCO3)cc1 (centres undefined)	none
O=C(CSc1nc2ccccc2[nH]1)c1c[nH]c2ccccc12	USP30 inh 32.6
COCCNC(=O)c1ccc(-c2ccc(N3CCCCC3)nc2)cc1	USP30 inh 31.2, USP17 inh 68.0
CC(C)CN1C(=O)CCc2cc(NC(=O)Cc3cccc(F)c3)ccc21	none
Cc1ccc(CN2C[C@@H]3c4nc(N(C)C)ncc4CS(=O)(=O)[C@@H]3C2)cc1	USP30 inh 31
Cc1nc2sc3c(c2c2nnc(SCC(=O)NCc4ccc5c(c4)OCO5)n12)CCCC3	none
CC(=O)N1CCC(C(=O)Nc2ccc(N3CCOCC3)cc2)CC1	none
CCc1ccc(S(=O)(=O)Nc2c(-n3cnnc3)n[nH]c2C)cc1	none
NC(=O)c1nc(-c2cccnc2)nc2c1[nH]c(=O)n2-c1ccc2c(c1)OCO2	OTUD3 inh 48, USP28 inh 53, USP17 inh 46
N#Cc1ccc(C(=O)NC2CCN(c3ccc(F)cc3)C2=O)cc1 (centres undefined)	none
O=C(CN1CCc2[nH]c3c(F)c(Cl)ccc3c(=O)c2C1)NCc1ccc2c(c1)OCO2	USP30 inh 32, USP17 inh 46
O=C1COc2ccc(C(=O)COC(=O)c3ccc4ccccc4n3)cc2N1	USP17 inh 44
Cc1cccc(C(=O)Nc2nc3c(s2)CCC3)c1	USP28 inh 38
COc1ccc(/C=C(\NC(=O)c2ccc(Br)cc2)C(=O)NCCc2c(C)[nH]c3ccccc23)cc1	USP30 inh 34
Cc1cccc(N2CCN(S(=O)(=O)c3c(C)nc4sc(C)nn34)CC2)c1	none
O=c1oc2ccccc2cc1-c1nc(-c2ccc(Oc3ccccc3)cc2)cs1	USP28 inh 36.2, USP17 inh 42.2
Cc1ccccc1NC1c2ncccc2C(=O)N1Cc1ccco1 (centres undefined)	none (no result: USP17 inh)
Cc1c(C(=O)Nc2ccc(Oc3ccccc3)cc2)nnn1-c1cccc(Cl)c1	USP28 inh 50
Cc1snc(SCc2nc(COc3ccc(Cl)cc3Cl)n[nH]2)c1C#N	USP30 inh 40, USP28 inh 40
COc1cccc(OCCCSc2nc3ccccc3[nH]2)c1	USP28 inh 40.9
Cc1ccc(-n2c(=O)[nH]c3c(C(N)=O)nc(C4CCCCC4)nc32)cc1	none
CC(=O)[C@H]1c2c(c(O)c3c(O)cccc3c2-c2c3c(c(O)c4c(O)cccc24)C(=O)C[C@](C)(O)[C@H]3C(C)=O)C(=O)C[C@]1(C)O	USP17 inh 78
Cc1ccc(Nc2cc(N3CCN(C(=O)c4ncccn4)CC3)nc(C)n2)cc1	none
CCOc1ccc(-c2nc(C#N)c(N3CCN(C(=O)c4ccccc4C)CC3)o2)cc1	USP17 inh 52.5
O=S(=O)(c1ccccc1)N1CCC2(CC1)NCCN=C2NCc1cc(F)cc(F)c1	USP30 inh 33
O=c1[nH]c2ccccc2n(-c2ccc(Cl)cc2)c1=O	none
Cn1c(C2CCN(C(=O)c3ccccc3F)C2)nc2ccncc21 (centres undefined)	none
CC1(c2ncc(CNC(=O)c3ccn[nH]3)cn2)CCCCO1 (centres undefined)	none
Cc1ccc2c(CNCc3ccccc3F)cc(=O)oc2c1	none (no result: USP30 inh, USP28 inh)
COC(=O)c1cc2c(ccn2-c2ccc(F)cc2)n1Cc1ncc(C)c(OC)c1C	none
COc1ccccc1C(CNC(=O)c1ccc(OCC(C)C)cc1)N(C)C (centres undefined)	none
CN1CCCCC12Cc1ccccc1CN(S(C)(=O)=O)C2 (centres undefined)	none
O=C(Cn1ncc2c(N3CCCC3)ncnc21)Nc1ccc(F)cc1	none
CCOc1ccccc1NC(=O)C(OC(=O)c1ccc(OCC(=O)Nc2ccc(OC)cc2)c(OC)c1)c1ccccc1 (centres undefined)	none
CN1CC(=O)N(C2CCNCC2)Cc2c(NC3CCCCC3)ncnc21	none
Cc1ccc2nc(NC(=O)CSc3nnc(-c4ccncc4)n3C3CC3)sc2c1	USP17 inh 57
NC(=O)c1nc(-c2ccccn2)nc2c1[nH]c(=O)n2-c1ccc2c(c1)OCO2	USP30 inh 43, OTUD3 inh 45, USP17 inh 43
CN1CCN(C(=O)c2ccc(-c3ccc(NCc4ccccc4)nn3)cc2)CC1	none
Fc1ccc(Cc2nc(-c3ccnc(N4CCCC4)c3)no2)cc1	USP28 inh 48
COc1cccc(-n2nnc(C(=O)Nc3ccc(C)c(C)c3)c2C)c1	USP28 inh 58
Cc1ccc(C(=O)c2cn(CC(=O)Nc3ccc(Cl)cc3)c3ccc(F)cc3c2=O)cc1	none
CCOc1ccccc1NC(=O)COc1cc(OC)ccc1C(=O)c1ccccc1	USP28 inh 56.3
Cc1c(C)n(-c2ccc(Br)cn2)c2ncn(Cc3ccccc3)c(=N)c12	none
COc1ccc(-n2nnc(C(=O)N3CCN(c4ccccc4Cl)CC3)n2)cc1	USP30 inh 33, USP28 inh 33
Cc1ccccc1NC(=O)c1cc2c(CO)cnc(C)c2oc1=Nc1cccc(F)c1	none
Cc1ncncc1C(=O)N1CCCC(c2ncc(Cc3cccc(F)c3)o2)C1 (centres undefined)	none (no result: USP17 inh)
C/C=C/C/C=C(/C)C(O)CC/C(C)=C/C=C(\C)C(=O)c1c(O)cc(C(C)CC/C=C/NC(=O)OC)oc1=O (centres undefined)	none
COc1ccc(-c2nnc(SCc3ccccc3C#N)o2)c(OC)c1	USP30 inh 50
NC(=O)N1CCCCCC1C1CCN(Cc2nnnn2-c2ccccc2)CC1 (centres undefined)	none
COc1ccc(/C=C/C(=O)N2CCc3[nH]nc(-c4ccccc4)c3C2)cc1OC	none
Cc1cccc(NC(=O)CSCC(=O)Nc2cccc3ccccc23)c1	none
Cc1oc(-c2ccc(C(=O)NCC3COCCO3)cc2)nc1CN1CCc2ccccc21 (centres undefined)	USP28 inh 57.3
